According to the supplement of paper PMC6555819:

Experiments:
Experiment in all cases: PBM binding z-score (relative to random genomic background probes); higher = stronger binding; sequences stand for … in GC…GCGATTGACAGCGTAGAATGAAGG
[1] = system: PPARg:RXRa DBDmut IVT, anti-RXR (DBD mutation: RXRa K156A/R161A, NR concentration 270 nM, RXRa partner concentration 90 nM)
Summary of the method: (§1)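 The probes on custom Agilent 4×180K protein-binding microarrays were double-stranded, with 34-nt variable regions bearing direct-repeat seeds, single-nucleotide variants, half-site ablations and random human genomic background sequences. Incubation lasted 1 h with ligand-free nuclear receptor dimers in PBS pH 7.4, 2% milk, 0.02% Triton X-100, 1 mM DTT, 0.2 mg/mL BSA and 0.4 mg/ml salmon testes DNA. Antibodies against each partner (one per run) detected bound dimers, and fluorescence scans were regression-normalized. Binding z-scores take the random background probes as reference.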

[2] = system: PPARg:RXRa IVT, anti-PPARg (NR concentration 270 nM, RXRa partner concentration 90 nM)
Summary of the method: as §1

[3] = system: PPARg DBDmut:RXRa IVT, anti-PPARg (DBD mutation: PPARg1 K132A/R137A, NR concentration 270 nM, RXRa partner concentration 90 nM)
Summary of the method: as §1

[4] = system: PPARg DBDmut IVT, anti-PPARg (DBD mutation: PPARg1 K132A/R137A, NR concentration 270 nM)
Summary of the method: as §1

[5] = system: PPARg homodimer (NR concentration 180 nM)
Summary of the method: as §1

[6] = system: PXR:RXRa (NR concentration 270 nM, RXRa partner concentration 90 nM)
Summary of the method: as §1

[7] = system: PXR homodimer (NR concentration 270 nM)
Summary of the method: as §1

[8] = system: RARa:RXR (NR concentration 270 nM, RXRa partner concentration 90 nM)
Summary of the method: as §1

[9] = system: RARa homodimer (NR concentration 270 nM)
Summary of the method: as §1

[10] = system: RARb:RXRa (NR concentration 270 nM, RXRa partner concentration 90 nM)
Summary of the method: as §1

| Sequence | PBM binding z-score [1] | PBM binding z-score [2] | PBM binding z-score [3] | PBM binding z-score [4] | PBM binding z-score [5] | PBM binding z-score [6] | PBM binding z-score [7] | PBM binding z-score [8] | PBM binding z-score [9] | PBM binding z-score [10] |
| --- | --- | --- | --- | --- | --- | --- | --- | --- | --- | --- |
| ACTTACGGGTCAACGAGGTTATAGCGCGCGTATA | 3.58 | 4.21 | 0.78 | 1.28 | 2.15 | 5.22 | 3.53 | 5.29 | 0.581 | 4.29 |
| ATCGAAAGGTCGAGGTCAGTATAGAGAAAGGGAA | 0.84 | 3.1 | 1.71 | 1.29 | 3.42 | 4.33 | 1.7 | 4.81 | 2.18 | 5.1 |
| GGAACGAGGGCCAAGTTGATAGCATCTGTCGACG | 0.254 | -0.0508 | -1.09 | -0.973 | -0.0593 | -0.242 | -0.456 | -0.293 | -0.285 | 0.806 |
| CCTCGGTGGACAACAGGAGGTCAGAGCTGCCAGA | -0.628 | 0.0551 | -1.3 | -1.14 | 0.735 | 1.53 | 0.332 | 1.77 | 0.503 | 1.93 |
| TCTTGTAGCTCAGCAGGTTAAGAAAGCTGGCCAA | 0.777 | -0.372 | -0.853 | -0.876 | -0.753 | -0.26 | -0.524 | -0.108 | -1.11 | -0.157 |
| ATAGCAAGGTGATCGTGAGGTCGTTGATACTAAC | 0.118 | 0.727 | 0.619 | 0.253 | 0.565 | 2.62 | 0.543 | 1.98 | -0.0537 | 1.16 |
| ATACCAAGGTGATCGAGAGGTCGTTGATACTAAC | 0.406 | 1.39 | 0.441 | 0.884 | 1.08 | 2.91 | 1.12 | 2.04 | 0.692 | 1.56 |
| AGTCAAAGTTCACTAGGTAATGTAAGATTCAGCT | 2.34 | 4.44 | 1.59 | 2.13 | 2.35 | 4.01 | 2.75 | 3.26 | 1.29 | 4.78 |
| CGAACTAGGTCATCCAGGACATTGAATACATTGA | 8.08 | 8.47 | 4.18 | 1.44 | 2.2 | 2.71 | 3.75 | 2.82 | 1.01 | 3.92 |
| ATCTGTAGGTAACCAAGTTCAGTGAATGCCGAAC | 2.89 | 2.55 | -0.123 | 0.924 | 0.414 | 2.03 | 1.73 | 0.813 | 0.332 | 1.08 |
| AGAACGAGGGCAATGAGTTGATAGGACGGGTGGC | 3.48 | 2.09 | 0.826 | 0.0416 | -0.0695 | 1.12 | 5.45 | 0.114 | -0.321 | 2 |
| ATATGTAGGTTATCGGGTCATTCCGTTTGCGCAT | 7.56 | 7.62 | 4.25 | 2.25 | 2.58 | 3.12 | 1.27 | 3.83 | 0.962 | 2.65 |
| AGAACGAGGACAATGAGTTGATAGCACGGGTGGC | 1.03 | 0.378 | -0.192 | -0.367 | 0.00958 | 0.277 | 1.99 | -0.176 | 0.102 | 0.775 |
| AGTCACAGTTCATCTAGGTAACGTAAGATATGCT | 0.901 | 2.75 | 1.15 | 1.19 | 0.64 | 2.32 | 1.87 | 1.44 | 0.582 | 2.74 |
| GGAACGAGGGCAAATTTGATAGCATCTGTCGACG | 3.93 | 2.76 | 0.00863 | -0.28 | 0.201 | 0.608 | 0.0405 | 0.115 | 0.0323 | 2.19 |
| TATACAGCGTCAAAGGCCAGAGTACGAATGTCGA | -0.701 | 0.258 | -0.154 | 0.515 | -0.844 | -0.442 | -0.0905 | -0.513 | -0.705 | 0.524 |
| CGTCAAAGTTCAAGATAACGTAACAGAAAGCAGC | 0.612 | 1.57 | 1.5 | 1.52 | 3.29 | 4.2 | 3.04 | 3.35 | 2.34 | 4.9 |
| CCTAGTTGGTCATGGTCACACACGCTATAGGTAC | 1.53 | 1.72 | 0.378 | 0.935 | 0.845 | 0.223 | 0.732 | 0.207 | 1.39 | 1.46 |
| TCTAGAAGGCCAGAGGGTCACTCAAGAGGTACGG | 1.75 | 0.693 | -0.301 | 0.186 | 1.22 | 1.64 | 0.0475 | 2.54 | 0.19 | 2.68 |
| TCTAGTTGGTCAAACGTCACACACTCGAAATGCG | 3.29 | 2.32 | 0.65 | 1.11 | 1.05 | 0.699 | 0.241 | 0.948 | 0.646 | 1.2 |
| TAGCCTAGGTCATGCGCCAGTATACCACGCGAAC | 1.95 | 3.1 | 1.01 | -0.0835 | 1.11 | 1.61 | -0.142 | 2.54 | -0.948 | 3.76 |
| GGAACGAGGGCAAGATGATAGCAGAGTTTGATGG | 3.59 | 2.4 | -0.698 | -0.398 | 0.136 | 0.418 | 0.432 | 0.145 | 0.345 | 2.19 |
| TAGCCTAGGTCAGGGGCCAGTATACCACGCGAAC | 0.374 | 2.32 | 0.429 | 0.131 | 0.542 | 0.506 | -0.579 | 1.42 | -0.0424 | 3.22 |
| TAGCCTAGGTCAGAACGGGCCAGTATACGCTATA | 0.749 | 1.5 | -0.735 | -1.15 | 0.155 | 0.457 | -0.462 | 0.873 | -0.513 | 2.75 |
